# Laboratory results taken from publication PMC11062922 (Nature Chemical Biology, 2023).
# Where two headings read alike, the source gives them in different places.
# Experiments:
# Set-up in all cases: species or system human, MV4-11 + K-562 + COLO205 + SK-N-BE2 + OVCAR-8
# [1] = test system: EGFR; details: read-out: apparent Kd; compound concentrations: 100 nM and 1000 nM (sheet 'Samples'), CATDS: 1; n = 1
# [2] = test system: T1, DJA1; details: read-out: apparent Kd, n = 1
# T1 construct: gene DNAJA1
# [3] = test system: PDXK; details: read-out: apparent Kd, compound concentrations: 100 nM and 1000 nM (sheet 'Samples'), n = 1
# [4] = test system: PIK3CB; details: read-out: apparent Kd; compound concentrations: 100 nM and 1000 nM (sheet 'Samples'), CATDS: 0.79841434313068305; n = 1
# [5] = test system: TGFBR1; details: read-out: apparent Kd; compound concentrations:100 nM and 1000 nM (sheet 'Samples'); n = 1
# [6] = test system: DYNC1LI1; details: read-out: apparent Kd; compound concentrations: 100 nM and 1000 nM (sheet 'Samples'), CATDS: 8.5515201932316404E-2; n = 1
# [7] = test system: GSK3A; details: read-out: apparent Kd; compound concentrations: 100 nM and 1000 nM (sheet 'Samples'), CATDS: 8.5763522680639803E-2; n = 1
# [8] = test system: GSK3B; details: read-out: apparent Kd; compound concentrations: 100 nM and 1000 nM (sheet 'Samples'), CATDS: 7.6779937662019099E-2; n = 1
# [9] = test system: IRAK4; details: read-out: apparent Kd; compound concentrations: 100 nM and 1000 nM (sheet 'Samples'), CATDS: 6.7100435979899897E-2; n = 1
# [10] = test system: MAP2K1; details: read-out: apparent Kd; compound concentrations: 100 nM and 1000 nM (sheet 'Samples'), CATDS: 6.4942175038997504E-2; n = 1
# [11] = test system: MAP3K2; details: read-out: apparent Kd; compound concentrations: 100 nM and 1000 nM (sheet 'Samples'), CATDS: 7.9900498504471701E-2; n = 1
# [12] = test system: STK3; details: read-out: apparent Kd; compound concentrations: 100 nM and 1000 nM (sheet 'Samples'), CATDS: 7.3483496844903004E-2; n = 1
# [13] = test system: STK4; details: read-out: apparent Kd, compound concentrations: 100 nM and 1000 nM (sheet 'Samples'), n = 1
# [14] = test system: TAOK1; details: read-out: apparent Kd, compound concentrations: 100 nM and 1000 nM (sheet 'Samples'), n = 1
# [15] = test system: TAOK3; details: read-out: apparent Kd; compound concentrations: 100 nM and 1000 nM (sheet 'Samples'), CATDS: 8.7598902274653806E-2; n = 1
# [16] = test system: TNK2; details: read-out: apparent Kd; compound concentrations: 100 nM and 1000 nM (sheet 'Samples'), CATDS: 8.6765119114313102E-2; n = 1
# [17] = test system: TUBB6; details: read-out: apparent Kd; compound concentrations: 100 nM and 1000 nM (sheet 'Samples'), CATDS: 7.2898721054062393E-2; n = 1
# [18] = test system: WEE1; details: read-out: apparent Kd; compound concentrations: 100 nM and 1000 nM (sheet 'Samples'), CATDS: 6.8522632580167595E-2; n = 1
# [19] = test system: PIK3C3; details: read-out: apparent Kd; compound concentrations: 100 nM and 1000 nM (sheet 'Samples'), CATDS: 0.180657848529719; n = 1
# [20] = test system: PIK3CA; details: read-out: apparent Kd; compound concentrations: 100 nM and 1000 nM (sheet 'Samples'), CATDS: 0.62004014167069399; n = 1
# [21] = test system: STK16; details: read-out: apparent Kd, compound concentrations: 100 nM and 1000 nM (sheet 'Samples'), n = 1
# [22] = test system: GRAMD1A; details: read-out: apparent Kd; compound concentrations: 100 nM and 1000 nM (sheet 'Samples'), CATDS: 0.16329310208272499; n = 1
# [23] = test system: TESK1; details: read-out: apparent Kd; compound concentrations: 100 nM and 1000 nM (sheet 'Samples'), CATDS: 0.150305676910791; n = 1
# [24] = test system: DYRK1A; details: read-out: apparent Kd, n = 1
# [25] = test system: EIF2AK1; details: read-out: apparent Kd; compound concentrations:100 nM and 1000 nM (sheet 'Samples'); n = 1
# [26] = test system: IRAK3; details: read-out: apparent Kd; compound concentrations:100 nM and 1000 nM (sheet 'Samples'); n = 1
# [27] = test system: OPA1; details: read-out: apparent Kd; compound concentrations:100 nM and 1000 nM (sheet 'Samples'); n = 1
# [28] = test system: PIK3CD; details: read-out: apparent Kd; compound concentrations:100 nM and 1000 nM (sheet 'Samples'); n = 1
# [29] = test system: DHCR24; details: read-out: apparent Kd; compound concentrations:100 nM and 1000 nM (sheet 'Samples'); n = 1
# [30] = test system: MCM5; details: read-out: apparent Kd; compound concentrations:100 nM and 1000 nM (sheet 'Samples'); n = 1
# [31] = test system: DDR1; details: read-out: apparent Kd; compound concentrations:100 nM and 1000 nM (sheet 'Samples'); n = 1
# [32] = test system: RET; details: read-out: apparent Kd; compound concentrations:100 nM and 1000 nM (sheet 'Samples'); n = 1
# [33] = test system: MAPK10; details: read-out: apparent Kd; compound concentrations: 100 nM and 1000 nM (sheet 'Samples'), CATDS: 0.199019247687024; n = 1
# [34] = test system: MAPK11; details: read-out: apparent Kd; compound concentrations: 100 nM and 1000 nM (sheet 'Samples'), CATDS: 0.17455940008728901; n = 1
# [35] = test system: MAPK14; details: read-out: apparent Kd, n = 1
# [36] = test system: MAPK9; details: read-out: apparent Kd; compound concentrations: 100 nM and 1000 nM (sheet 'Samples'), CATDS: 0.189062450586059; n = 1
# [37] = test system: PRKD2; details: read-out: apparent Kd; compound concentrations:100 nM and 1000 nM (sheet 'Samples'); n = 1
# [38] = test system: PRKD3; details: read-out: apparent Kd; compound concentrations:100 nM and 1000 nM (sheet 'Samples'); n = 1
# [39] = test system: MAPKAPK2; details: read-out: apparent Kd; compound concentrations:100 nM and 1000 nM (sheet 'Samples'); n = 1
# [40] = compound concentrations:100 nM and 1000 nM (sheet 'Samples')
compound,measurement,setting,value
Cl.c1ccc(Cn2ccc3cc(Nc4ncnc5ccccc45)ccc32)cc1 [GW275568A],potency estimated from few doses,[1],82.9 nM
Cc1c(Cn2c3ccccc3n3c(=O)cc(N4CCOCC4)nc23)cccc1C(F)(F)F [GSK2306394A],potency estimated from few doses,"[2]; compound concentrations: 100 nM and 1000 nM (sheet 'Samples'), CATDS: 0.30097601497631998",653 nM
same,potency estimated from few doses,[3]; CATDS: 0.22598902737403401,1920 nM
same,potency estimated from few doses,[4],66.7 nM
Clc1ccc(-c2cc(-c3c[nH]nc3-c3ccccn3)ccn2)cc1 [GW681251X],potency estimated from few doses,[2]; [40],843 nM
same,potency estimated from few doses,[5],856 nM
COc1ccc2c(c1)C(c1ccccc1Cl)=Nc1c(n[nH]c1C)N2 [RO0281498-000],potency estimated from few doses,[6],1210 nM
same,potency estimated from few doses,[7],1210 nM
same,potency estimated from few doses,[8],1500 nM
same,potency estimated from few doses,[9],2010 nM
same,potency estimated from few doses,[10],2180 nM
same,potency estimated from few doses,[11],1380 nM
same,potency estimated from few doses,[12],1640 nM
same,potency estimated from few doses,[13]; CATDS: 6.4981472702296803E-2,2180 nM
same,potency estimated from few doses,[14]; CATDS: 0.10465573180823801,858 nM
same,potency estimated from few doses,[15],1160 nM
same,potency estimated from few doses,[16],1180 nM
same,potency estimated from few doses,[17],1670 nM
same,potency estimated from few doses,[18],1920 nM
COc1ccc(NC(=O)c2ccoc2)cc1-c1ccc(C(=O)NCC2CC2)cc1 [GW810437X],potency estimated from few doses,"[2]; compound concentrations: 100 nM and 1000 nM (sheet 'Samples'), CATDS: 0.17319621372560801",1720 nM
same,potency estimated from few doses,[19],1530 nM
same,potency estimated from few doses,[20],147 nM
same,potency estimated from few doses,[21]; CATDS: 0.16232458546683101,2060 nM
same,potency estimated from few doses,[13]; CATDS: 0.1689879657386,1830 nM
Cc1c(O)cccc1Nc1ccnc2ccc(C(F)(F)F)cc12.Cl [GW466413A],potency estimated from few doses,"[2]; compound concentrations: 100 nM and 1000 nM (sheet 'Samples'), CATDS: 0.25359634336132503",686 nM
same,potency estimated from few doses,[22],1490 nM
same,potency estimated from few doses,[3]; CATDS: 0.146836673645412,1890 nM
same,potency estimated from few doses,[21]; CATDS: 0.15656127155851701,1630 nM
same,potency estimated from few doses,[14]; CATDS: 0.164417003355011,1470 nM
same,potency estimated from few doses,[23],1790 nM
COc1ccc(-c2oc3ncnc(N)c3c2-c2ccc(OC)cc2)cc1 [SB-589132],potency estimated from few doses,[24]; [40],1950 nM
same,potency estimated from few doses,[25],2270 nM
same,potency estimated from few doses,[26],1120 nM
same,potency estimated from few doses,[27],1860 nM
same,potency estimated from few doses,[28],151 nM
O=C1NC(=O)C(N2CCc3ccccc32)=C1c1cccc(Cl)c1 [SB-408010],potency estimated from few doses,[29],1900 nM
same,potency estimated from few doses,[30],1580 nM
COc1cccc(NC(=O)NC2CCN(c3ccnc(Nc4ccc(F)cc4)n3)C2)c1 (stereo not shown) [GSK1379721A],potency estimated from few doses,"[2]; compound concentrations: 100 nM and 1000 nM (sheet 'Samples'), CATDS: 1",1340 nM
COC(=O)Nc1nc2ccc(Oc3ccc(NC(=O)Nc4cc(C(F)(F)F)ccc4F)cc3)cc2[nH]1.Cl [GW654607A],potency estimated from few doses,[31],2140 nM
same,potency estimated from few doses,[32],640 nM
C[C@H](CS(C)(=O)=O)Nc1ncc2cc(Oc3ccc(F)cc3F)c(=O)n(C)c2n1 [RO5043312-000],potency estimated from few doses,"[24]; compound concentrations: 100 nM and 1000 nM (sheet 'Samples'), CATDS: 0.12801866170396201",1960 nM
same,potency estimated from few doses,[33],398 nM
same,potency estimated from few doses,[34],583 nM
same,potency estimated from few doses,"[35]; compound concentrations: 100 nM and 1000 nM (sheet 'Samples'), CATDS: 0.87257547022931203",10.8 nM
same,potency estimated from few doses,[36],460 nM
CCCN(CCS(C)(=O)=O)Cc1ccc(-c2ccc3ncnc(Nc4ccc(OCc5cccc(F)c5)c(Cl)c4)c3c2)o1.Cl [GW621823A],potency estimated from few doses,[1],643 nM
Cc1cccc(-c2nc(Nc3ccc4ncsc4c3)c3ccccc3n2)n1 [GW867588X],potency estimated from few doses,[2]; [40],134 nM
same,potency estimated from few doses,[37],37.5 nM
same,potency estimated from few doses,[38],74.8 nM
CCN1CCN(Cc2ccc(C(=O)Nc3ccc(C)c(Oc4ccc5c(c4)CC(=O)N5)c3)cc2C(F)(F)F)CC1.Cl.Cl [DDR1-in-1],potency estimated from few doses,[31],363 nM
same,potency estimated from few doses,[35]; [40],958 nM
same,potency estimated from few doses,[39],858 nM
